Rows were chosen to be rich in hits. Some 11% of all compounds tested hit in one or more screens of this group.
Tau fibril FP: blocks human tau fibril formation measured by polarization. K18 P301L tau heparin fibrillization, Alexa594 FP, 6 h. Potency, µM (series often up to 57.7 µM), for inactives: at the top dose activity, negative = inhibition, hits mostly inhibitors. 280,000 tested, 0.39% active. P10636; note: potency is the fitted concentration of half-maximal effect; nearly all actives have a fitted effect of over 55% in size
Target sequence (P10636 561-689 P618L limits assumed): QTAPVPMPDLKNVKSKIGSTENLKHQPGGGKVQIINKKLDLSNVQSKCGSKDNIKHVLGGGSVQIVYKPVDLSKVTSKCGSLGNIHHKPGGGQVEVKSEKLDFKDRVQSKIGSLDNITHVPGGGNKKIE
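Human tau K18 […] P301L fragment, 15 uM unlabeled plus 0.24 uM Alexa 594-labeled tau (final), with compound and 20 uM heparin in 100 mM sodium acetate pH 7; 6 hr at 37 C, then Alexa 594 FP read.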
Tau ThT inhib: tau fibrillization inhibition (ThT binding); 270,000 tested, 2.1% active; Potency, µM (top dose mostly 57.4 µM), for the others: at the top dose activity, negative = inhibition, usual class: inhibitors; AID 1460; recombinant tau K18 P301L, heparin-induced fibrillization, ThT fluorescence; P10636; note: potency is the fitted concentration of half-maximal effect; nearly all actives have a fitted effect of over 55% in size
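Aggregation was driven by heparin (20 uM final) acting on recombinant tau […] bearing P301L in 100 mM sodium acetate pH 7; fibrils were detected with Thioflavin T.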
Tau fluor counter: counter-screen for tau fibril formation inhibitors; tau K18 P301L (four-repeat tau fragment) Alexa594 fluorescence, heparin fibrillization; Potency, µM (highest dose often 57.7 µM), for inactives: top-dose activity change, negative = decrease; 280,000 tested, 0.93% active; AID 1463; note: potency is the fitted concentration of half-maximal effect; nearly all actives have a fitted effect of over 55% in size
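Human K18 P301L tau (15 uM unlabeled plus 0.24 uM Alexa 594-labeled, final) in 100 mM sodium acetate pH 7 was mixed with compound and 20 uM heparin and incubated 6 hr at 37 C.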
FBPA coupling cs: counter-screen for Giardia aldolase inhibitors: coupling enzyme system; AID 2472; activity change, negative = inhibition, % at 58.2 µM, hits read low; 290,000 tested, 0.67% active; coupling enzyme system counterscreen, AmpLite Red fluorescence; in the data active = activity change below about -30%
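Fluorescence at 525 nm excitation and 598 nm emission measured inhibition of the coupled detection system without aldolase. Compounds (at 57.5 uM final) were preincubated 10 min at room temperature with coupling enzyme reagent before a 20 min substrate/AmpLite Red step.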
G9a block: blocks human histone lysine methyltransferase G9a; G9a H3K9 monomethylation, AlphaScreen, 2 h; AID 504332; Potency, µM (series often up to 102 µM), for inactives: at the top dose activity, negative = inhibition, most hits filed as inhibitors; Q96KQ7; 350,000 tested, 8.8% active; note: potency is the fitted concentration of half-maximal effect; nearly all actives have a fitted effect of over 75% in size
Target sequence (Q96KQ7 913-1193 limits assumed): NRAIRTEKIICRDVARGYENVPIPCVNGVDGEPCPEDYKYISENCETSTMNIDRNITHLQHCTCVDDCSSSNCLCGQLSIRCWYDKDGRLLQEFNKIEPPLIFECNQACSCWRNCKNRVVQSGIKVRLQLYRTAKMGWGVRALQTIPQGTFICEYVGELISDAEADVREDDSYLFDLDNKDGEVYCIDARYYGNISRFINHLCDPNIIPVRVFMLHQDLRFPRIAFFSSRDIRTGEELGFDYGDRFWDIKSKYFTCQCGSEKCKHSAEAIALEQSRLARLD
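AlphaScreen read-out: biotin-H3K9 peptide (500 nM) methylation by 20 nM enzyme with 20 uM SAM, 2 h at room temperature after 15 min compound preincubation; anti-monomethyl H3K9 antibody plus donor/acceptor beads, 10 min dark.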
Sfp PPTase inh: inhibitors of Bacillus subtilis Sfp phosphopantetheinyl transferase | Potency, µM, without a hit: largest response in the series, negative = inhibition, actives largely listed as inhibitors | 310,000 tested, 3.5% active | Biochemical Sfp PPTase activity, qHTS | Q9F4F7 | AID 1490;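 note: the enzyme is Sfp with the accession as filed and its product quenches rhodamine fluorescence; potency is the fitted concentration of half-maximal effect; 0% = enzyme reaction without inhibitor and -100% = no enzyme wells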
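Buffer: 50 mM Hepes-Na pH 7.6, 10 mM MgCl2, 0.01% Nonidet P-40, 0.01% BSA. Enzyme 15 nM, pre-exposed to compound 15 min; substrates then added and fluorescence change tracked over 30 min.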
* marks the source's active call; other numbers are inactive results; ? = inconclusive; / = not tested or not shown; [ ] = another dose, or the depositor's remark. Unless noted, calls come from the whole dose curve; as a rule, active = well fitted curve in the direction sought with a large enough effect; inconclusive = small, poorly fitted or top-dose-only effect, or another doubt; inactive = no such curve, though single readings can be large; an effect the other way counts as inactive or inconclusive. Unless noted, % is set by controls: 0 for no effect and ±100 for the full control effect.

SMILES | Tau fibril FP | Tau ThT inhib | Tau fluor counter | FBPA coupling cs | G9a block | Sfp PPTase inh
CCN(CC)c1ccc(NC(=O)C2CCCN(S(=O)(=O)c3cccnc3)C2)c(C)c1 (stereo not drawn) | 4.0% | -14.9% | -12.6% | -9.6 | 20µM* | -0.3%
CN1CCN(c2nc(N3CCN(CCO)CC3)nc3ccccc23)CC1 | 0.0% | -7.9% | -1.3% | -2.2 | 50.1µM* | 5.5%
Cc1cccc(N(C)C(=O)CCS(=O)(=O)c2ccc3c(c2)n(C)c(=O)c(=O)n3C)c1 | 3.2% | 0.2% | 1.9% | / | 1.8%[59 µM] | /
O=C(c1ccc2ccccc2n1)N1CCN(c2ccccc2)CC1 | -2.2% | -8.7% | -8.3% | 7.3 | -39.1% | 20.4%
Cc1noc(C)c1S(=O)(=O)N(CC(=O)Nc1ccc(C(F)(F)F)cc1)c1ccc(C(C)C)cc1 | ? | 9.8% | ? | / | 7.7%[59 µM] | /
Cc1nc2[nH]onc2c2nccc(=O)c12 | 1.7% | -2.2% | 4.4% | 1.0 | 14.1µM* | -0.2%
O=C(c1cccc(F)c1)N1CCC(N2CCOCC2)CC1 | -1.1% | 6.6% | 4.6% | -9.2 | ? | 56.2µM*
COc1ccc(CN2CCSCC2)c(OC)c1C | / | / | / | 1.3 | 10µM* | -4.8%
COc1ccc(Cc2nnc(NC(=O)C3CC(=O)N(c4ccc(OC)cc4)C3)s2)cc1 (stereo not drawn) | / | / | / | 1.0 | 2.5% | 10.6%
CCc1c(C)sc(NC(=O)c2cc(CC(C)C)on2)c1C#N | 8.0% | ? | -21.4% | 4.8 | ? | -6.6%
O=[N+]([O-])c1cccc(C2Nc3cccc4cccc(c34)N2)c1 | -0.1% | ? | ? | -20.0 | 15.8µM* | 44.7µM*
Cc1ccc(Cn2c(C(C)NC(=O)c3ccccc3)nc3ccccc32)cc1 (stereo not drawn) | -0.7% | -18.9% | -20.1% | / | -0.7%[59 µM] | /
CCOC(=O)C1=C(CSc2nc(-c3ccncc3)ccc2C#N)OC(N)=C(C#N)C1c1ccc(OC)cc1 (stereo not drawn) | -4.6% | ? | ? | -7.9 | 39.8µM* | ?
CCCC[C@H]1C2=C3[C@@H](CC(C(=O)OC)=C[C@@H](C(=O)OC)[C@H]3C(C)(C)C2=O)n2c(=O)n(C)c(=O)n21 | / | / | / | 0.4 | / | -2.6%
O=C(CN1CCC(N2CCCCC2)CC1)N1CCOCC1 | -1.8% | 0.5% | 5.2% | -0.1 | 17.8µM* | ?
COc1ccccc1N1CCN(C(=O)c2cc3c(C)nc4ccccc4c3o2)CC1 | / | / | / | / | 50.1µM* | -12.4%
COc1ccccc1C1=NNC(=NCc2ccccc2)SC1 | -3.7% | -17.2% | -2.1% | 0.3 | ? | -70.9%
O=C(O)c1ccc(N=Nc2c(O)[nH]c3cc(Cl)ccc23)cc1 | 6.3% | 3.98µM* | -8.4% | 4.6 | 23.4%[59 µM] | -27.9%
Cc1cc2c(cc1S(=O)(=O)CCC(=O)NCCc1ccccc1)OCC(=O)N2 | -3.6% | -5.8% | -21.0% | 0.3 | 18.2% | 3.1%
CCCN1C(=O)/C(=c2\sc3nc(=O)c(Cc4ccc(C)cc4)nn3c2=O)c2ccccc21 | ? | ? | -19.8% | 1.9 | / | 20µM*
c1ccc2c(c1)ncn2CCCOc1ccc2c(c1)CCC2 | -3.3% | ? | -17.7% | -0.9 | -3.2%[59 µM] | 3.7%
COc1cccc2cc(-c3csc(-c4ccc(Cl)cc4)n3)c(=O)oc12 | -3.4% | 2.6% | -5.9% | / | 3.8%[59 µM] | /
Fc1ccc(Nc2nc(-c3ccncc3)cs2)cc1 | 6.2% | ? | -19.0% | 3.2 | 2.6% | -3.3%
COc1ccc(CCNC(=O)C23CN(Cc4ccccc4)CC2C(c2ccc([N+](=O)[O-])cc2)=NO3)cc1 (stereo not drawn) | ? | -18.3% | -25.5% | -4.1 | ? | 50.1µM*
CCOC(=O)/C(=N\Nc1ccc(Br)cc1)N1CCN(c2ccccc2OC)CC1 | -4.3% | ? | ? | -1.3 | 15.8µM* | ?
SMILES | Tau fibril FP | Tau ThT inhib | Tau fluor counter | FBPA coupling cs | G9a block | Sfp PPTase inh
Cc1ccc(CN(C(=O)c2ccccc2Br)C2CCS(=O)(=O)C2)o1 (stereo not drawn) | 2.1% | 6.2% | 0.1% | / | 6.9%[59 µM] | /
O=C(Nc1ccc(C(=O)OCc2cc(=O)n3c4c(sc3n2)CCCC4)cc1)c1ccccc1 | -16.2% | ? | -23.1% | / | 17.4%[59 µM] | /
O=C(Nc1ccccc1Cl)C1CCCN(c2ncnc3c2nc2n3CCCCC2)C1 (stereo not drawn) | / | / | / | 1.5 | 24.2% | -10.9%
Cc1[nH]c2ccc(C(=O)N3CCN(c4cccc(Cl)c4)CC3)cc2c1C | / | / | / | -0.1 | 39.8µM* | -0.8%
Nc1ccc(N2CCOCC2)c(S(=O)(=O)Nc2cc(Cl)ccc2Cl)c1 | 2.9% | ? | ? | 1.8 | 35.5µM* | 8.7%
C=CCSc1n[nH]c(-c2ccc(OCCC)cc2)n1 | ? | -12.1% | -22.0% | -0.5 | 4.9%[12.7 µM] | -6.9%
COc1ccc(-c2cn(-c3ccc(C)c(Cl)c3)c(=S)[nH]2)cc1OC | / | / | / | -0.3 | 50.1µM* | -24.5%
CC1CCN(C(=O)C2CCN(S(=O)(=O)c3cccc4nonc34)CC2)CC1 | -1.2% | -10.2% | -2.8% | -1.2 | -8.5% | 6.5%
COc1ccc(N2CCN(Cc3nc4c(c(=O)n(C)c(=O)n4C)n3C(C)C)CC2)cc1 | 0.7% | -5.1% | -9.3% | / | -25.9%[59 µM] | /
CC(C)C(=O)NC(c1ccccc1Cl)c1c(O)ccc2ccccc12 (stereo not drawn) | -15.7% | -26.0% | -13.4% | -8.1 | 6.0% | 3.3%
CCOC(=O)c1ccc(-n2c(CCC(=O)O)ccc2-c2ccccc2)cc1O | -2.9% | ? | -8.0% | / | 17.8µM* | /
COCCCNC(=O)/C(C#N)=C/c1ccc(OCC(=O)O)c(OC)c1 | 2.6% | -17.6% | -16.2% | -1.5 | 12.6µM* | 9.1%
Cc1ccc(C(=O)C2=C(O)C(=O)N(CCCN3CCOCC3)C23C(=O)N(C)c2ccccc23)o1 (stereo not drawn) | 1.7% | -3.7% | 7.4% | -2.9 | ? | 7.9%
Cn1c(=O)c2cc(C(=O)N3CCN(c4cccc(C(F)(F)F)c4)CC3)sc2c2ccccc21 | -7.1% | -11.3% | -3.6% | / | -1.9%[59 µM] | /
COc1cc2c(cc1NC(=O)CSc1nc3ccc(C)cc3[nH]1)oc1ccccc12 | ? | 0.7% | ? | -0.2 | 19.7%[59 µM] | 1.8%
CCOCCCNC(=S)N1CCCN(c2nc3c(C)c(C)ccc3cc2C#N)CC1 | 4.9%[2.34 µM] | -4.4% | 15.9%[2.34 µM] | 0.8 | -2.5% | 8.8%
C=CCNc1nc(-c2cc3ccccc3o2)cs1 | -4.1% | ? | ? | -1.9 | 11.2µM* | ?
Clc1ccc(-c2csc(=Nc3ccccc3)n2Cc2ccc3c(c2)OCO3)cc1 | -5.8% | -10.3% | ? | / | 12.6µM* | /
OC[C@@H]1[C@@H](c2ccc(F)cc2)C(c2ccc(F)cc2)=NN1c1ccccc1 | -0.6%[81.3 µM] | ? | 28.2µM*[quencher] | -1.0 | 134.8% | 5.8%
